# Source: PubChem BioAssay
# Calls of active or inactive are those of the source.
# How the values were obtained:
# Albumin (Bos taurus) = Albumin (Bos taurus) (UniProt P02769); experiment: bovine serum albumin binders on microarray, profiling panel, artefact control for SMM control protein annotation, biochemical, small-molecule microarray, Alexa647 label, 635/667 nm fluorescence (AID 1118); conditions: BSA-A647 binding, fluorescence 635 nm, higher = more signal;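 further: score merges 667 nm emission intensity and signal-to-noise per printed compound spot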
# [1] = small-molecule microarray binders of probe aXIP, primary screen, biochemical, NeuroSMM set, 635/667 nm fluorescence (AID 1119); conditions: higher = more signal, called active from +8 up or from −8 down;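 further: probe is the protein aXip251-270 applied at 1 µg/mL to compound-printed slides; binding of probe to printed compounds measured as 667 nm fluorescence plus signal to noise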
# [2] = small-molecule binders of probe aNOTCH3, primary screen, biochemical, small-molecule microarray, 635/667 nm fluorescence (AID 1120); conditions: higher = more signal;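 further: probe is a biotin-tagged antibody raised against NOTCH3 rather than NOTCH3 protein; score merges spot fluorescence near 667 nm with spot signal to noise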
# [3] = small-molecule binders of probe aNOTCH2, primary screen, biochemical, small-molecule microarray, 635/667 nm fluorescence (AID 1121); conditions: higher = more signal;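 further: score merges feature fluorescence read at 667 nm with its signal to noise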
# [4] = target: Carbonic anhydrase 2 (Homo sapiens) (UniProt P00918); experiment: CAII small-molecule binders, profiling panel, biochemical, small-molecule microarray, Alexa647-labelled CAII (AID 1122); conditions: CAII-A647 binding fluorescence, higher = more signal
# [5] = COS7 lysate on small-molecule microarray, probe aHis, 635 nm (AID 1123); conditions: COS7 cell lysate, fluorescence, higher = more signal;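 further: z-score combines 667nm fluorescence intensity with signal-to-noise per printed compound spot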
# [6] = compound binding in COS7 lysate, probe aLAP1, primary screen, cell lysate, small-molecule microarray (AID 1124); conditions: probe aLAP1, fluorescence, higher = more signal;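 further: lysate comes from COS7 cells expressing LAP1 and is applied at 0.3 µg/mL; score merges spot fluorescence near 667 nm with signal-to-noise over triplicate slides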
# Sam68 (KHDRBS1) = experiment: Sam68 small-molecule binders, primary screen, biochemical, small-molecule microarray, 635 nm fluorescence (AID 1125); conditions: small-molecule microarray binding, higher = more signal;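 further: score merges 667 nm channel intensity with signal to noise over triplicate slides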
# [7] = system: Chordin-like protein 2 (CHRDL2); experiment: CHRDL2 small-molecule binders, primary screen, biochemical, small-molecule microarray, 635 nm fluorescence (AID 1126); conditions: small-molecule microarray binding, fluorescence 635 nm; higher = more signal;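 further: printed compound slides probed with Chrdl2 protein at 4 µg/mL for 1 h at 4 C; score merges 667 nm emission intensity with signal to noise over three replicate slides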
# [8] = target: Concanavalin-A (Canavalia ensiformis) (UniProt P02866); experiment: ConA small-molecule binders, primary screen, artefact control for SMM control protein annotation, biochemical, small-molecule microarray, Alexa647 label, 635 nm (AID 1127); conditions: ConA-A647 binding fluorescence, higher = more signal;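 further: z combines 667 nm emission intensity with signal-to-noise across three replicate slides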
# Concanavalin-A (Canavalia ensiformis), sequence (P02866 whole entry, looked up): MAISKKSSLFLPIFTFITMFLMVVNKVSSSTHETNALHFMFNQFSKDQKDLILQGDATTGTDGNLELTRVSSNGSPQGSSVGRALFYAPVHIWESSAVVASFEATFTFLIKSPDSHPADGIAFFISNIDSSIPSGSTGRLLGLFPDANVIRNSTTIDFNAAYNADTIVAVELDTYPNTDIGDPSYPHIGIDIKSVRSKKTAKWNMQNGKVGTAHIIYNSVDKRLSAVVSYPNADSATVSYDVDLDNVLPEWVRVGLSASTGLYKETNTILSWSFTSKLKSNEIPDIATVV
# Albumin (Bos taurus), sequence (P02769 whole entry, looked up): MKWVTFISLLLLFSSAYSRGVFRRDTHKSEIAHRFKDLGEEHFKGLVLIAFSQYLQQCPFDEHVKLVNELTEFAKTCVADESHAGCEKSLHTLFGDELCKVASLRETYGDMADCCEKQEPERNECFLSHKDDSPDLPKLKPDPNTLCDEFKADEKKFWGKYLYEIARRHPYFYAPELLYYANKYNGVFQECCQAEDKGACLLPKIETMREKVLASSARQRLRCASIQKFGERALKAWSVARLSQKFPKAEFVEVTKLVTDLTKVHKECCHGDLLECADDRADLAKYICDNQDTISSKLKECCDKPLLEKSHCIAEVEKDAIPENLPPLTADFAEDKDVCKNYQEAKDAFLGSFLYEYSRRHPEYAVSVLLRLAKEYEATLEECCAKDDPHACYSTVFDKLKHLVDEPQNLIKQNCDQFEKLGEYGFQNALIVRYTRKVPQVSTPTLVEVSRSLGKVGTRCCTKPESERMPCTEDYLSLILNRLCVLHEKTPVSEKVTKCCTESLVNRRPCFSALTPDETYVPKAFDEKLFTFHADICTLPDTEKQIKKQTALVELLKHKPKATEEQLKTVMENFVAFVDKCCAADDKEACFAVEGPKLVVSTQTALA
SMILES,composite z-score (Albumin (Bos taurus)),composite Z-score [1],composite z-score [2],composite z-score [3],composite z-score [4],composite z-score [5],composite z-score [6],composite z-score (Sam68 (KHDRBS1)),composite z-score [7],composite z-score [8]
COCC(=C=CC[C@H](O)c1ccccc1OCCO)C[C@H](O)c1cc(Cl)cc(Cl)c1O,0.384,2.26 (inactive),-0.0077,-0.115,0.351,0.834,0.478,1.24,-0.383,0.689
COC(=O)[C@@]1(Cc2ccccc2)[C@H]2c3cc(C(=O)N4CCCC4)n(Cc4nc5ccccc5[nH]4)c3C[C@H]2CN1C(=O)c1ccccc1,1.03,0.579 (inactive),0.537,0.404,0.653,3.34,0.988,1.3,-0.72,0.912
COc1ccc([Si](C)(C)[C@@H]2[C@@H](CC(=O)N3Cc4ccccc4C[C@H]3CO)O[C@]3(C(=O)N(C)c4c(Br)cc(C)cc43)[C@H]2C)cc1,0.494,0.136 (inactive),0.0562,-0.164,0.574,0.498,0.172,1.31,1.11,1.13
COC(=O)[C@@]1(Cc2ccc(F)cc2)[C@@H]2[C@@H](CC(=O)[C@H]2CC(=O)C(=O)N(C)C)CN1C(=O)c1ccccc1,0.998,0.742 (inactive),0.245,-0.041,0.73,2.84,-0.171,1.34,-0.633,1.1
COc1ccc(C(O)C2C=CC3C(=O)NC(=O)C3N2Nc2ccccn2)c2ccccc12 (stereo not given),0.304,0.224 (inactive),-0.0431,-0.101,0.879,0.452,-0.14,-0.328,0.485,0.495
Cc1ccc(S[C@]2(C(=O)NCC(F)(F)F)CC(=O)N(C(C)C)[C@@H]2c2ccc(CO)cc2I)cc1,-0.667,0.314 (inactive),-0.276,-0.0557,0.742,0.506,0.106,-0.749,-0.445,-0.967
O=C1c2ccccc2[C@](Cc2ccccc2I)(C(=O)NC2CC2)[C@H](c2ccc(CO)cc2)N1Cc1ccccc1,-0.213,0.476 (inactive),-0.0055,-0.0495,0.711,1.7,0.478,0.512,-0.0374,0.894
O=C1NC(=O)C2C1C=CC(C(O)c1cccc3ccccc13)N2Nc1ccccn1 (stereo not given),0.421,0.0886 (inactive),0.138,-0.0966,0.553,0.296,0.447,0.0488,0.394,0.506
[N-]=[N+]=NCc1ccccc1[C@@H]1OC(c2ccc(OCCCO)cc2)=N[C@]1(CCS(=O)(=O)c1ccccc1)C(=O)NCCN1CCOCC1,0.899,1.31 (inactive),0.576,0.0476,0.634,2.86,0.623,1.3,0.207,1.1
[N-]=[N+]=NCc1ccccc1[C@H]1OC(c2ccc(OCCCO)cc2)=N[C@@]1(Cc1ccccc1)C(=O)NCc1ccccc1,0.882,-0.157 (inactive),0.0884,-0.283,0.448,2.88,0.444,1.26,0.547,0.824
O=C1NC(=O)C2C1C=CC(C(O)C(c1ccccc1)c1ccccc1)N2Nc1ccc(Cl)cc1Cl (stereo not given),0.766,-0.713 (inactive),0.263,0.0409,0.584,1.84,0.0766,0.993,-0.483,0.788
COC(=O)c1c(CC[C@@H](CO)NC(=O)N[C@@H](C)Cn2cc(C3(O)CCCCC3)nn2)oc(C(C)=O)c1C(=O)OC,0.0745,0.502 (inactive),0.0596,-0.0466,0.421,0.377,-0.0869,1.29,1.02,1.02
CC(=O)n1cc(C(O)C2C=CC3C(=O)N(C)C(=O)C3N2Nc2ccccc2)c2ccccc21 (stereo not given),0.712,-0.803 (inactive),0.235,0.027,0.562,1.84,-0.0989,1.11,1.25,0.897
CC(C)(C)OC(=O)CC[C@]12N=C(c3ccc(OCCCO)cc3)O[C@H]1c1ccccc1N(CCS(=O)(=O)c1ccccc1)C2=O,0.0963,1.02 (inactive),0.21,-0.0241,0.422,2.48,0.53,1.3,0.765,1.14
CN1C(=O)[C@]2(Cc3ccccc3)N=C(c3ccc(OCCCO)cc3)O[C@@H]2c2ccccc21,0.18,0.307 (inactive),0.0927,-0.0734,0.635,2.51,0.824,1.29,0.572,0.953
COCCOC(=O)N1C(=O)[C@@]2(c3cc(C#CC4=CCCCC4)ccc31)[C@H](c1ccc(O)cc1)N1[C@H](c3ccccc3)[C@H](c3ccccc3)OC(=O)[C@H]1[C@@H]2C(N)=O,-0.353,0.544 (inactive),0.092,-0.253,0.331,1.16,0.45,1.01,0.71,1.06
C=CCOC(=O)[C@@H]1[C@H]2C(=O)O[C@H](c3ccccc3)[C@H](c3ccccc3)N2[C@H](c2ccc(OCCOC(=O)[C@@H]3C[C@@H]4C(=O)N[C@@H](CCCCN(C)C)C(=O)N4[C@@H]3c3ccc(O)cc3)cc2)[C@@]12C(=O)Nc1ccc(I)cc12,0.848,0.412 (inactive),0.0738,-0.177,0.275,1.83,-0.157,1.29,1.15,1.16
C=CCNC(=O)[C@@H]1[C@H]2C(=O)O[C@H](c3ccccc3)[C@H](c3ccccc3)N2[C@H](c2ccccc2OCCO)[C@@]12C(=O)N(C(=O)OCCOC)c1ccc(C#CCNC(N)=O)cc12,0.79,-0.105 (inactive),0.184,-0.0772,0.247,1.47,0.546,1.32,-0.182,0.959
CCOC(=O)[C@H]1CC=C2CC1C(=O)N1CCC[C@@H]1[C@@H]2O[Si](C)(C)C(C)(C)C (stereo not given in full),-0.0458,0.131 (inactive),-0.213,-0.161,-0.386,0.168,-0.407,-0.0813,-0.287,-2.28
CCOC(=O)C[C@H]1[C@H](OC(=O)c2ccc(C(=O)c3ccccc3)cc2)[C@@H](NC(=O)c2ccc(-c3ccccc3)cc2)c2cc(OCCCO)ccc2N1C(=O)c1ccccc1,0.0256,2.04 (inactive),-0.0411,-0.11,0.0733,1.31,0.032,1.31,0.303,0.989
[N-]=[N+]=NCc1ccccc1[C@@H]1OC(c2ccc(OCCCO)cc2)=N[C@]1(Cc1ccccc1N=[N+]=[N-])C(=O)N1CCOCC1,0.809,0.105 (inactive),0.387,0.408,0.765,2.9,0.493,1.29,-0.119,1.21
CCCCCC1=C2CNC(CCC)(C(=O)OC)C=C2C(C)C1=O (stereo not given),0.912,0.956 (inactive),0.227,0.153,0.698,1.61,0.448,0.273,-0.723,0.236
C[C@@]1([C@@H](NC(=O)c2ccccc2)c2ccc(-c3ccccc3)cc2)C[C@H]1C1CCCCC1,0.373,0.309 (inactive),0.106,0.378,-0.137,0.121,-0.0002,-1.66,-1.51,-0.867
C=CCC(OC(C)=O)[C@@H]1[C@@H](N(Cc2ccc(-c3ccccc3)cc2)C(=O)Cc2ccc(F)cc2)c2cc(OCCCO)ccc2N1C(=O)c1ccc(-c2ccccc2)cc1 (stereo not given in full),0.127,-0.405 (inactive),0.0905,-0.141,-0.249,-0.338,0.0362,0.0072,0.528,-0.136
COC(=O)[C@@]1(Cc2ccc(OC)cc2)[C@H]2c3cc(C(=O)N(C)C)n(CCN4CNCC4=O)c3C[C@H]2CN1C(=O)c1ccccc1,0.854,-0.704 (inactive),0.0539,0.0228,0.879,0.287,0.898,-0.668,-0.386,-0.61
CC(C)N1C(=O)c2ccccc2[C@](C)(C(=O)NCc2ccccc2)[C@@H]1c1ccc(CO)cc1,0.182,1.32 (inactive),-0.245,-0.0323,0.703,-0.129,0.967,-0.484,-0.798,-0.866
C=CCOC(=O)[C@@H]1[C@H]2C(=O)O[C@H](c3ccccc3)[C@H](c3ccccc3)N2[C@H](c2ccc(OCCOC(=O)[C@@H]3C[C@@H]4C(=O)N5CCC[C@H]5C(=O)N4[C@@H]3c3ccc(O)cc3)cc2)[C@@]12C(=O)Nc1ccc(I)cc12,0.71,1.23 (inactive),-0.0831,-0.145,0.419,1.33,-0.0072,1.19,0.593,1.12
O=C1C[C@]2(c3ccc([N+](=O)[O-])cc3)C(=O)N(CCN3CCOCC3)c3cc(CO)ccc3[C@H]2N1C1CCCCC1,0.883,-0.598 (inactive),-0.221,-0.0904,0.646,0.294,-0.467,0.197,-0.337,-0.172
O=C(O)[C@@]1(CCS(=O)(=O)c2ccccc2)COC(c2ccc(OCCCO)cc2)=N1,-0.344,0.714 (inactive),-0.15,-0.108,0.815,1.63,0.0237,-0.39,-0.724,-0.0647
